Laboratory results from the supplement of paper PMC12339681.
Counter-ions that a name gives are not always drawn.

test system: PBMC-derived induced microglia-like cells (piMGLC); test: synaptosome phagocytic index relative to DMSO control (fraction of DMSO); higher = more phagocytosis; settings: concentration: 10 uM (2 uM for compounds listed in Table S2); pretreatment time: 24 h; assay time: 3 h

Structure (SMILES) | synaptosome phagocytic index
N[C@@H](CC(=O)O)C(=O)O [L-Aspartic_acid] | 0.871
N#Cc1cccc(C(=O)Nc2cc(-c3ccccc3)nn2-c2ccccc2)c1 | 0.299
CCCCCCCCCC(=O)O [Decanoic_acid] | 1.32
CC(C(=O)O)c1cccc(C(=O)c2ccccc2)c1 (centres undefined) [Ketoprofen] | 0.731
CNS(=O)(=O)Cc1ccc2[nH]cc(CCN(C)C)c2c1 [Sumatriptan_(succinate)] | 0.992
CS(=O)(=O)c1ccc(C2=C(c3ccccc3)C(=O)OC2)cc1 [Rofecoxib] | 1.08
CC[C@]1(O)C[C@H]2CN(CCc3c([nH]c4ccccc34)[C@@](C(=O)OC)(c3cc4c(cc3OC)N(C=O)[C@H]3[C@@](O)(C(=O)OC)[C@H](OC(C)=O)[C@]5(CC)C=CCN6CC[C@]43[C@@H]65)C2)C1 [Vincristine_(sulfate)] | 1.04
CNCC[C@@H](Oc1ccccc1C)c1ccccc1 [Atomoxetine_(hydrochloride)] | 1.16
C[C@H]1COCCN1c1nc(-c2cnc(N)cc2C(F)F)nc(N2CCOCC2)n1 | 0.366
O=C1c2cccc3c2[C@H](CCC3)CN1[C@@H]1CN2CCC1CC2 [Palonosetron_(Hydrochloride)] | 0.526
CCCc1nc(C)c2c(O)nc(-c3cc(S(=O)(=O)N4CCN(CC)CC4)ccc3OCC)nn12 [Vardenafil_(hydrochloride)] | 1.16
CC(C)[C@H](NC(=O)c1ccc2ccccc2n1)C(=O)N[C@@H](CC(=O)O)C(=O)COc1c(F)cccc1F | 1.14
CCOCc1cc(OC)c(-c2ccc(C[C@H](NC(=O)c3c(F)cccc3F)C(=O)O)cc2)c(OC)c1 [Firategrast] | 0.931
CC(C(=O)O)c1ccc(-c2ccccc2)c(F)c1 (centres undefined) [Flurbiprofen] | 0.64
C[C@]1(c2nc3c(C(N)=O)cccc3[nH]2)CCCN1 [Veliparib] | 0.721
CN[C@@H]1[C@H](O[C@H]2[C@H](O[C@H]3[C@H](O)[C@@H](O)[C@H](N=C(N)N)[C@@H](O)[C@@H]3N=C(N)N)O[C@@H](C)[C@]2(O)C=O)O[C@@H](CO)[C@H](O)[C@H]1O [Streptomycin_(sulfate)] | 0.697
COc1nccc(-c2c(-c3ccc(F)cc3)ncn2C2CCC(O)CC2)n1 (centres undefined) | 0.995
CCN1CCN(Cc2ccc(-c3cc4c(N[C@H](C)c5ccccc5)ncnc4[nH]3)cc2)CC1 | 0.0989
C[C@H]1COc2c(N3CCN(C)CC3)c(F)cc3c(=O)c(C(=O)O)cn1c23 [Levofloxacin] | 1.16
O=C(CCCCCCC(=O)Nc1ccccc1)NO [Vorinostat] | 0.0904
Cc1cnc(NC(=O)C2=C(O)c3ccccc3S(=O)(=O)N2C)s1 [Meloxicam] | 0.731
C[C@]12C=CC(=O)C=C1CC[C@@H]1[C@@H]2C(=O)C[C@@]2(C)[C@H]1CC[C@]2(O)C(=O)CO [Prednisone] | 0.718
CC(C)(Sc1cc(C(C)(C)C)c(O)c(C(C)(C)C)c1)Sc1cc(C(C)(C)C)c(O)c(C(C)(C)C)c1 [Probucol] | 0.859
CO/N=C(\C(=O)N[C@@H]1C(=O)N2C(C(=O)O)=C(COC(C)=O)CS[C@H]12)c1csc(N)n1 [Cefotaxime_(sodium_salt)] | 0.951
